In PubChem BioAssay (Tox21) one finds Potency, outcome and max activation data, which are given here for nine molecules.

Values without a mark were called inactive. Results filed as inconclusive are left out. Active and inactive are the calls of the source. Unless noted, calls follow the shape of the dose curve; as a rule, active = well fitted curve in the direction sought with a large enough effect in the repeat runs; inconclusive = weak or mixed curves; inactive = no such curve, though single readings can be large; an effect the other way counts as inactive or inconclusive.

For assay [1], the target named is Progesterone receptor (Homo sapiens) (UniProt P06401). Nature of the assay: qHTS assay to identify small molecule agonists of the progesterone receptor (PR) signaling pathway (AID 1346784; calls by dose curve; also: nearly all actives have a fitted effect of over 30% in size). Summed up: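 Agonist qHTS: compounds pinned onto 3,000 PR-UAS-bla HEK 293T cells per well in charcoal-stripped serum medium, 16hr at 37C, then beta-lactamase activity measured by LiveBLAzer FRET fluorescence after 2 hours at room temperature.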

The nature of assay [2]: qHTS assay to identify small molecule antagonists of the progesterone receptor (PR) signaling pathway - cell viability counter screen (AID 1346798). Also: series mostly up to about 92 µM; nearly all actives have a fitted effect of over 50% in size. In a few lines:
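Cytotoxicity read as CellTiter-Glo luminescence (30 min, room temperature) in the same wells as the beta-lactamase readout. HEK293T PR-UAS-bla cells in charcoal-stripped 2% FBS received compound and R5020, then 16 h at 37C, 5% CO2.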

The nature of assay [3]: qHTS assay to identify small molecule antagonists of the TGF-beta/Smad signaling pathway - cell viability counter screen (AID 1346824). Also: nearly all actives have a fitted effect of over 50% in size. In a few lines: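 Cytotoxicity counter-screen run in the same wells as the beta-lactamase Smad reporter read: CellTiter-Glo luminescence after 30 min at room temperature. HEK 293T SBE-bla cells had 5 hr compound exposure at 37 C with TGF-beta1 (0.25 ng/mL stock).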

Assay [4] can be described thus: qHTS assay to identify small molecule agonists of the TGF-beta/Smad signaling pathway - cell viability counter screen (AID 1346829). Also: top concentration of the series differs between compounds; nearly all actives have a fitted effect of over 45% in size. Summed up:
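CellTiter-Glo luminescence readout; SBE-bla HEK 293T cells, overnight plating, compound 5 hr at 37 C/5% CO2, then bla substrate 2 hr RT, then CellTiter-Glo 30 min RT.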

Assay [5] can be described thus: qHTS assay to identify small molecule agonists of the TGF-beta/Smad signaling pathway (AID 1346859; active = well fitted activation curve with a large enough effect in the signal ratio in the repeat runs, not every such curve was filed as active; the % refers to the signal ratio; also: series mostly up to about 77 µM). Summed up: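 Fluorescence (ex 405 nm; em 460 and 530 nm) was read 2 h after LiveBLAzer FRET substrate at RT. The preceding compound treatment of overnight-plated SBE-bla HEK293T cells lasted 5 h at 37 C.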
Assay [6] can be described thus: Human pregnane X receptor (PXR) small molecule agonists, qHTS cell viability counter screen (AID 1346977). Also: nearly all actives have a fitted effect of over 50% in size. Summed up: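 Same-well viability read: CellTiter-Fluor added after 23 hr compound exposure, fluorescence measured 1 hr later. Cells were PXR-Luc HepG2 seeded at 2,000/well in 5% charcoal-stripped FBS medium, rested 5 hr before dosing at 37 C.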
Assay [7] is described as follows: Caspase-3/7 induction in HepG2 cells by small molecules, qHTS assay (AID 1346978). Also: nearly all actives have a fitted effect of over 15% in size. Summed up: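 Caspase-3/7 induction was measured by Caspase-Glo 3/7 luminescence (30 min, room temperature) after a 17 hr compound exposure of wild-type HepG2 cells seeded at 2,000 per well and pre-incubated 5 hr.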
A short description of assay [8]: Caspase-3/7 induction in CHO-K1 cells by small molecules, qHTS cell viability counter screen (AID 1346979). Also: nearly all actives have a fitted effect of over 35% in size. Also: potency is read from the fitted curve at half-maximal effect. In a few lines: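 Cytotoxicity counter screen: CellTiter-Fluor added to compound-treated wild-type CHO-K1 cells at 16 h (37C, 5% CO2), fluorescence measured 1 h later; same wells as caspase-3/7 measurement.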
Assay [9] is described as follows: Caspase-3/7 induction in CHO-K1 cells by small molecules, qHTS assay (AID 1346980). Also: nearly all actives have a fitted effect of over 15% in size. Summed up:
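Luminescent Caspase-Glo 3/7 read (30min, room temperature) quantified apoptosis induction. Cells were wild-type CHO-K1, treated with compound for 17hr at 37 C and 5% CO2.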

Assay [10] is described as follows: Caspase-3/7 induction in HepG2 cells by small molecules, qHTS cell viability counter screen (AID 1346981). Also: series mostly up to about 92 µM; nearly all actives have a fitted effect of over 30% in size. Summed up:
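In this quantitative HTS counter screen, compounds delivered in DMSO were left on unmodified HepG2 cells for 16 hr at 37 C. Viability was then determined fluorometrically with CellTiter-Fluor, in parallel with caspase-3/7 induction in the same wells.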

The target of assay [11] is Cytochrome P450 2D6 (Homo sapiens) (UniProt P10635). In words: Cytochrome P450 Family 2 Subfamily D Member 6 (CYP2D6) small molecule antagonists: luciferase reporter qHTS assay (AID 1671196). Also: nearly all actives have a fitted effect of over 50% in size. Also: potency is read from the fitted curve at half-maximal effect. In a few lines:
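Test chemicals meet CYP2D6 plus proluciferin substrate (10 min, RT); NADPH regenerating solution then drives turnover for 1 h. Detection reagent halts the reaction; luminescence measured after 20 min.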

Assay [12] addresses Cytochrome P450 2C19 (Homo sapiens) (UniProt P33261). In words: Cytochrome P450 Family 2 Subfamily C Member 19 (CYP2C19) small molecule antagonists: luciferase reporter qHTS assay (AID 1671197). Also: series mostly up to about 120 µM; nearly all actives have a fitted effect of over 65% in size. In a few lines:
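Enzyme-substrate mix with proluciferin substrate (P450-Glo CYP2C19 system) preincubated with compounds 10 min at room temperature; NADPH regeneration solution added, 37C for 1 h; detection reagent stops reaction, luminescence read after 20 min. Ketoconazole positive control.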

Assay [13] deals with Thyrotropin-releasing hormone receptor (Homo sapiens) (UniProt P34981). In words: qHTS assay to identify small molecule antagonists of the thyrotropin-releasing hormone receptor (TRHR) signaling pathway (AID 1346877; active = well fitted inhibition curve with a large enough effect in the repeat runs, not every such curve was filed as active; also: series mostly up to about 51 µM). In a few lines: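 Kinetic fluorescence (3 min, 1 s resolution) following stimulation with TRH at 1 nM final; HEK293 cells bearing human TRHR; 5 min compound preincubation at RT; concentration-response over 15 points, triplicates.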

For assay [14] the target is unchanged. Nature of the assay: qHTS assay to identify small molecule agonists of the thyrotropin-releasing hormone receptor (TRHR) signaling pathway (AID 1346891; calls by dose curve; also: series mostly up to about 58 µM). In a few lines: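 Agonist-mode intracellular calcium readout: kinetic fluorescence over 3 min at 1 s intervals after compound addition to TRHR-HEK293 cells (18 h seeded, 2 h dye-loaded at 37 C). Fifteen concentrations, triplicates.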

Assay [15] has as its target Nuclear receptor subfamily 1 group I member 2 (Homo sapiens) (UniProt O75469). Nature of the assay: Human pregnane X receptor (PXR) small molecule agonists, qHTS assay (AID 1346982). Also: nearly all actives have a fitted effect of over 35% in size. In a few lines:
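Reporter HepG2 cells expressing PXR-Luc are cultured in charcoal-stripped FBS (5%), treated with compounds for 24 hr at 37 C, and assayed by ONE-Glo luminescence after 30 min at room temperature.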

In assay [16] the target is Nuclear receptor subfamily 1 group I member 2 (Rattus norvegicus) (UniProt Q9R1A7). In words: Rat pregnane X receptor (rPXR) activation by small molecules, qHTS assay (AID 1346983). Also: nearly all actives have a fitted effect of over 20% in size. The following applies: rPXR luciferase reporter cells, One-Glo luminescence, 24 h; max activation: hits give high values. Summed up:
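Luminescent readout (One-Glo luciferase, 30 min room temperature) followed 24 hr compound treatment at 37 C of rPXR cells plated 2,000 per well and preincubated 5hr; qHTS format with compounds delivered in DMSO.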

Assay [17] addresses Nuclear receptor subfamily 1 group I member 2 (Homo sapiens) (UniProt O75469). Nature of the assay: CYP3A4 induction through human pregnane X receptor (PXR) by small molecules, qHTS assay (AID 1346984). Also: nearly all actives have a fitted effect of over 40% in size. In a few lines:
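Induction measured in HepG2-based DPX-2 cells co-expressing human PXR and a CYP3A4 promoter-driven luciferase. After a 24-hour compound exposure, cells received CYP3A4 luciferin substrate at 3uM final for 3 hours, and light output was then recorded.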

Assay [18] has the same target. In words: Human pregnane X receptor (PXR) activation by small molecules, qHTS assay (AID 1346985). Also: nearly all actives have a fitted effect of over 40% in size. In a few lines:
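DPX-2 cells (HepG2 co-transfected with a PXR response element and a CYP3A4-promoter luciferase construct) were seeded at 2,000 per well, rested 5 hr at 37C, then exposed to DMSO-dissolved compounds for 24 hr. Activation was read as luciferase luminescence.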

Assay [19] deals with Progesterone receptor (Homo sapiens) (UniProt P06401). In words: qHTS assay to identify small molecule antagonists of the progesterone receptor (PR) signaling pathway (AID 1346795; active = well fitted inhibition curve with a large enough effect in the signal ratio in the repeat runs, not every such curve was filed as active; the % refers to the signal ratio). In a few lines:
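Antagonist mode with agonist R5020 at 1 nM final and 16 hr incubation at 37C. Reporter was beta-lactamase driven by UAS in HEK293T (PR-UAS-bla), 2% charcoal-stripped serum; signal from LiveBLAzer FRET substrate, 2 hr at room temperature.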

Assay [20] in a line: qHTS assay to identify small molecule agonists of the progesterone receptor (PR) signaling pathway - cell viability counter screen (AID 1346799; calls by dose curve; also: nearly all actives have a fitted effect of over 45% in size). In a few lines:
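Cytotoxicity measured by CellTiter-Glo luminescence (30 min, RT) in the same wells as the PR beta-lactamase agonist read. Those HEK293T cells had 16 h compound treatment at 37 C in 2% charcoal-stripped FBS medium.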
% is scaled to controls: 0 for no effect and ±100 for the full control effect.

Chain of Thyrotropin-releasing hormone receptor (Homo sapiens) (P34981 whole entry, looked up): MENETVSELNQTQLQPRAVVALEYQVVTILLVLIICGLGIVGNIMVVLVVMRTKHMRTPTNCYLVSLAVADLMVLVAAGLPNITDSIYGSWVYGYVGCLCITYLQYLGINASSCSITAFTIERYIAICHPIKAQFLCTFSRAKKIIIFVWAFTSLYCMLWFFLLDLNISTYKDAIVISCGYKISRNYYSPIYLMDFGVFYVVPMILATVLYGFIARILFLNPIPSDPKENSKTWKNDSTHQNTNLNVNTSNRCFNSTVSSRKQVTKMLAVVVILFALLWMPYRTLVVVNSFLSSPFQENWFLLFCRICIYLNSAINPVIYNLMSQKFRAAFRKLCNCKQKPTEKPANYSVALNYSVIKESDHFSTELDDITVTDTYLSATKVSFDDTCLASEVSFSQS
Chain of Cytochrome P450 2D6 (Homo sapiens) (P10635 whole entry, looked up): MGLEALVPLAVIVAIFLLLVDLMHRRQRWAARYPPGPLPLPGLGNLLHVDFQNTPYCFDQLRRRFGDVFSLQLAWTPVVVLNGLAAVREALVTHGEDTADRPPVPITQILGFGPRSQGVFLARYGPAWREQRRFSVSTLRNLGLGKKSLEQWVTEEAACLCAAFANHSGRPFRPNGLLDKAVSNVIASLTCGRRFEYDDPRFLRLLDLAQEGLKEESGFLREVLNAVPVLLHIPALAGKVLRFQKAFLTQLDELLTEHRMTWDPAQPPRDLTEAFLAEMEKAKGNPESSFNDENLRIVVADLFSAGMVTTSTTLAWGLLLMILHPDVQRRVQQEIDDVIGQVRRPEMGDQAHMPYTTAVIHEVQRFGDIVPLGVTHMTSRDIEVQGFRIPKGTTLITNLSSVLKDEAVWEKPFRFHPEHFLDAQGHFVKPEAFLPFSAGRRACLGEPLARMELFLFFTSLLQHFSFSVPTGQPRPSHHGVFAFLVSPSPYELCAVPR
Chain of Progesterone receptor (Homo sapiens) (P06401 whole entry, looked up): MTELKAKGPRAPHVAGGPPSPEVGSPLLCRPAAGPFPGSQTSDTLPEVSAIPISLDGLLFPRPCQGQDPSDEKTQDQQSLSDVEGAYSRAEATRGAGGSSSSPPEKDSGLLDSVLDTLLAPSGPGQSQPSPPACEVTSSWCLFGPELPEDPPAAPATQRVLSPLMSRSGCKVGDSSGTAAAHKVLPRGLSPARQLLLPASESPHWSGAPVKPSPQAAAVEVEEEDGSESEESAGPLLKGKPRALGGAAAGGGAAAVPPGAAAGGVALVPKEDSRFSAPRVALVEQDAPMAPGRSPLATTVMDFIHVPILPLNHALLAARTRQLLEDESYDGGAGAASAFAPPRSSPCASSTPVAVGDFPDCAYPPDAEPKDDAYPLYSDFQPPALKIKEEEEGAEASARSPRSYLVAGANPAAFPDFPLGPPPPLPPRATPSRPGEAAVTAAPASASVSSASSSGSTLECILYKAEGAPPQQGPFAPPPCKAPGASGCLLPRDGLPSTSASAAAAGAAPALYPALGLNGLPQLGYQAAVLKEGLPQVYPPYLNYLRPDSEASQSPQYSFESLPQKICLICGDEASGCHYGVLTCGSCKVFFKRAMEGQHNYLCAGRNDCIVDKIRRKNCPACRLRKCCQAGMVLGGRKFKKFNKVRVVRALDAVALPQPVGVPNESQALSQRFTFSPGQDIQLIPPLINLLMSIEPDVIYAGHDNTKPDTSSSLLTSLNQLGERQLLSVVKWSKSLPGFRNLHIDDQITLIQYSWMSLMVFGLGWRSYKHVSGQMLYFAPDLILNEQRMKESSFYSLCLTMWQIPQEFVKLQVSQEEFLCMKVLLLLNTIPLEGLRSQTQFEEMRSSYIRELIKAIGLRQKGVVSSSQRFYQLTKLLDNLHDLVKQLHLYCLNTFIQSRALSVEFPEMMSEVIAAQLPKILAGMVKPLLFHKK
Chain of Nuclear receptor subfamily 1 group I member 2 (Rattus norvegicus) (Q9R1A7 whole entry, looked up): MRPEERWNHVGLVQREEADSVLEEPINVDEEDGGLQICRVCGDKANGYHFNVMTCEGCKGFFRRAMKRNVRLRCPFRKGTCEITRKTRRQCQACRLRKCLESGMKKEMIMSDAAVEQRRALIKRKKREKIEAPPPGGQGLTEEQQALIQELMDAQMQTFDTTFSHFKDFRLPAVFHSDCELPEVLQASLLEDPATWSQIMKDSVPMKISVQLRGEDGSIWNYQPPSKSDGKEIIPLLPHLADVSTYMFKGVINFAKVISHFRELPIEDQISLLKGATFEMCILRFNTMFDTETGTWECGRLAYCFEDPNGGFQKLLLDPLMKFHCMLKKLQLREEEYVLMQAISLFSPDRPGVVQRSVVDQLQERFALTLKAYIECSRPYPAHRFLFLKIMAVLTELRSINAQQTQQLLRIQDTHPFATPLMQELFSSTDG
Chain of Cytochrome P450 2C19 (Homo sapiens) (P33261 whole entry, looked up): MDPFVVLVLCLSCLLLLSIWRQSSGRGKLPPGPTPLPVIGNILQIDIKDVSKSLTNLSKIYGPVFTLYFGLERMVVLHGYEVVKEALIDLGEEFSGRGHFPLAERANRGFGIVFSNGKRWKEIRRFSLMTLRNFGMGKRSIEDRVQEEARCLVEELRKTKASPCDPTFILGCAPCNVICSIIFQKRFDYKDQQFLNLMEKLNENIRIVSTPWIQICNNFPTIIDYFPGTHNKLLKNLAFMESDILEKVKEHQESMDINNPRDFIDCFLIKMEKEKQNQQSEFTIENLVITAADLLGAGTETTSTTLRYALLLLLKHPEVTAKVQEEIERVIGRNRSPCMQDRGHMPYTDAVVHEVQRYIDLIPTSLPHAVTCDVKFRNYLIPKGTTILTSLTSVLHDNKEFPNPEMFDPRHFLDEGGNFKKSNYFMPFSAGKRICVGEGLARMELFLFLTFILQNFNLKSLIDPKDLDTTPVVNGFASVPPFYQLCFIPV
Chain of Nuclear receptor subfamily 1 group I member 2 (Homo sapiens) (O75469 whole entry, looked up): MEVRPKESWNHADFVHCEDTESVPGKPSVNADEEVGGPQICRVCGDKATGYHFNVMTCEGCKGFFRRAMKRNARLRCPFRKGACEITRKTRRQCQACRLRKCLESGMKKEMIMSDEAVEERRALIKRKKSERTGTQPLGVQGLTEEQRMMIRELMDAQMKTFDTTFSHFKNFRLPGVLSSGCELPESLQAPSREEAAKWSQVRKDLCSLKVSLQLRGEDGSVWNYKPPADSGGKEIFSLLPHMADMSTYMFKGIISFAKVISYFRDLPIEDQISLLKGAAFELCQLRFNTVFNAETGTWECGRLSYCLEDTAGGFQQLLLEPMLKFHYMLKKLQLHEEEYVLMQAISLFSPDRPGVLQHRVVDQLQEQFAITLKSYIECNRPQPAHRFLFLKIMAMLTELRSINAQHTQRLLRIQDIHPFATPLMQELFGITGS

`CCCC[N+](C)(CCCC)CCCC`: the Potency entry in assay [1], in assay [2], in [6], in assay [8], in assay [10] and in [12] was “inactive” in each case. Further, the result in assay [3], in [4], in [5], in [7] and in assay [9] was inactive. The Potency in assay [11] is 2.77 µM (active).
`CCC1C(=O)OCC1Cc1cncn1C` (stereo not drawn): the Potency result in [1], in assay [2], in assay [14], in assay [6], in [10] and in assay [15] was “inactive” in each case. Moreover, the Potency result in assay [17], in [18], in assay [11] and in [12] was “inactive” in each case. For the same molecule, the call in assay [3], in assay [4], in assay [5], in [13], in assay [7] and in assay [9] was inactive. Further, the max activation in [16] was -2.44%.
`CCC(C(=O)NC(=O)NC(C)=O)c1ccccc1` (stereo not drawn): the Potency result in assay [1], in [2], in [14], in assay [6], in assay [8] and in [10] was “inactive” in each case. The Potency entry in assay [15], in assay [11] and in assay [12] was “inactive” each time. For the same molecule, the molecule was classed as inactive in assay [3], in assay [4], in assay [5], in [13], in assay [7] and in [9].
As to `Cc1nc2ccc(CN(C)c3ccc(C(=O)N[C@@H](CCC(=O)O)C(=O)O)s3)cc2c(=O)[nH]1`, the Potency result in assay [1], in [2], in assay [6], in assay [8], in assay [10] and in assay [15] was “inactive” in each case. The Potency result in assay [17], in assay [18], in [11] and in assay [12] was “inactive” each time. Further, the molecule was classed as inactive in assay [3], in assay [4], in [5], in assay [13] and in assay [7]. Besides, the max activation in assay [16] was -1.92%.
As for `CC(C)(CCC(=O)O)C(=O)O`, the Potency result in assay [1], in assay [2], in assay [14], in assay [6], in [8] and in assay [10] was “inactive” in each case. The Potency result in assay [15], in [11] and in [12] was “inactive” each time. In addition, the result in assay [3], in assay [4], in assay [5], in assay [13] and in assay [9] was inactive.
As to `NC(=O)N1c2ccccc2CC(=O)c2ccccc21`, the Potency entry in [1], in assay [2], in [6] and in [10] was “inactive” in each case. Besides, the molecule was called inactive in assay [3], in [4], in [5], in assay [7] and in assay [9]. In assay [16], the max activation was -3.02%.
Regarding `CC(C)(C)C(=O)Oc1ccc(S(=O)(=O)Nc2ccccc2C(=O)NCC(=O)O)cc1`, the Potency entry in [19], in assay [2], in assay [20], in assay [14], in assay [6] and in assay [8] was “inactive” in each case. In addition, the Potency entry in assay [10], in assay [15], in [17], in assay [18] and in assay [11] was “inactive” in each case. Also, the molecule was called inactive in [3], in assay [4], in assay [5], in assay [13], in assay [7] and in [9]. For the same molecule, the max activation in assay [16] is -2.02%.
In the case of `Cc1ncc([C@@H](CCCCCCc2ccc3c(n2)NCCC3)CC(=O)O)cn1`, the Potency entry in assay [1], in [2], in assay [6], in [15], in [11] and in assay [12] was “inactive” in each case. For the same molecule, the molecule was called inactive in assay [3], in [4], in assay [5], in assay [13], in [7] and in assay [9]. Moreover, the Potency in assay [8] was 38.6 µM (active).
Turning to `O=C(CO)[C@@H](O)[C@H](O)[C@@H](O)CO`, the Potency entry in assay [19], in [2], in assay [20], in assay [14], in assay [6] and in [8] was “inactive” in each case. Moreover, the Potency entry in assay [10] and in assay [15] was “inactive” throughout. Besides, the call in assay [3], in [4], in [5], in assay [13] and in assay [7] was inactive.
